According to PubChem BioAssay:

Assay: small-molecule microarray binders of probe aWnt5a, primary screen, biochemical, biotinylated probe, 635/667 nm fluorescence (AID 1113);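 also: score merges 667 nm fluorescence intensity with signal-to-noise per printed feature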
Details: higher = more signal

Row | SMILES | composite z-score
1 | CO[C@@H]1COC(=O)CC=C[C@@H](C)[C@@H]2C=C[C@@H](O)[C@@H](COC(=O)CC=C[C@H]1C)O2 | -0.252
2 | CO[C@@H]1COC(=O)[C@H](C)NC(=O)[C@@H](C)COC(=O)CCC[C@H]1C | -0.101
3 | COC(=O)[C@@]1(Cc2ccc(OC)cc2)[C@H]2c3cc(C(=O)N4CCCC4)n(Cc4cc(F)c(F)c(F)c4)c3C[C@H]2CN1C(=O)c1ccccc1 | 1.11
4 | CC(C)=NOCc1cccc(-c2cc(-c3ccccc3)no2)c1 | -0.0874
5 | CC(C)=NOCc1ccc(-c2cc(-c3ccccc3)no2)cc1 | -0.0701
6 | Cn1cccc1C(O)C1C=CC2C(=O)NC(=O)C2N1Nc1ccccn1 (stereo unspecified) | -0.0512

Assay: small-molecule microarray binders of probe aShh, primary screen, biochemical, biotinylated probe, 635/667 nm fluorescence (AID 1114);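 also: probe is biotin-labelled aShh protein from a stem cell growth factor screen; measures binding of labelled protein to compounds printed on the slide; score merges feature fluorescence at 667 nm with signal-to-noise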
Details: higher = more signal

Row | SMILES | composite z-score
7 | CCN1C(=O)[C@H]2[C@H]3[C@H](O)[C@H](O)CC(=NOC[C@@H](C)[C@H](OCc4ccccc4)C(C)C)[C@@H]3CC[C@H]2C1=O | -0.262
8 | CCOC(=O)NN=C1C[C@@H](O)[C@@H](O)[C@@H]2[C@@H]3C(=O)N(C4CCCCC4)C(=O)[C@@H]3CC[C@@H]12 | -0.341
9 | CCc1cc2c(nc1CC)CCN(CCC(C)=NOC[C@@H](O)[C@H]1O[C@@H]3OC(C)(C)O[C@@H]3[C@H]1O)C2 | -0.16
10 | CC(C)NC(=O)[C@@H]1c2ccccc2C(=O)N(CC23CC4CC(CC(C4)C2)C3)[C@H]1c1ccc(CO)cc1 | 0.439
11 | CN1C(=O)C2C=CC(C(O)C(c3ccccc3)c3ccccc3)N(NC(=O)OC(C)(C)C)C2C1=O (stereo unspecified) | 0.915
12 | CC(C)(C)OC(=O)CC[C@]1(C(N)=O)COC(c2ccc(OCCCO)cc2)=N1 | 0.591
13 | C/C=C\[C@@H](NCc1ccccc1Br)[C@@H](O)Cc1ccccc1 | -0.291
14 | CCOC(=O)C1=CC[C@H]2C(=O)N(CC)C(=O)[C@@H]12 | 0.329
15 | COC(=O)C1(C)C=C2C(=C(c3ccccc3)C(=O)C2C)CN1 (stereo unspecified) | -0.119
16 | CO[C@@H]1COC(=O)CC=C[C@@H](C)[C@@H]2C=C[C@H](O)[C@@H](COC(=O)CCC[C@H]1C)O2 | 0.211
17 | CCOC(=O)[C@H](Cc1ccccc1)NC(=O)CCC1CC(OC(=O)NCc2ccc3c(c2)OCO3)CC2(CCCC(COC(=O)NCC(c3ccccc3)c3ccccc3)O2)O1 (stereo partly specified) | 0.0723
18 | CN1C(=O)C2C(C1=O)C1C=C(CCCO)C2C(c2ccc(CN3CCCC3)cc2)N1C (stereo unspecified) | -0.273
19 | [N-]=[N+]=NCc1ccccc1[C@@H]1OC(c2ccc(OCCCO)cc2)=N[C@]1(Cc1ccccc1)C(=O)N1CCOCC1 | 0.26
20 | CO[C@@H]1COC(=O)CCC[C@@H](C)[C@H](OC)COC(=O)CCC[C@H]1C | -0.206
21 | C=COC[C@H]1CN2[C@@H](CC[C@@H](C)[C@@H]2c2ccc(Br)cc2)C(=O)O1 | -0.304
22 | CC(C)=CCCC(C)=CCON=C1[C@H]2CCn3c(=O)n(Cc4cc5c(cc4Cl)OCO5)c(=O)n3[C@H]2[C@H](O)[C@@H]2O[C@H]12 | -0.138
23 | C=CCOC(=O)[C@H]1[C@@H]2C(=O)O[C@@H](c3ccccc3)[C@@H](c3ccccc3)N2[C@@H](c2ccc(OCCOC(=O)[C@H]3C[C@H]4C(=O)N5CCC[C@H]5C(=O)N4[C@H]3c3cccc(OCCO)c3)cc2)[C@]12C(=O)Nc1ccc(I)cc12 | 1.97
24 | COc1ccc(-c2ccc3c(n2)CCCN3CC(O)CN2CCCc3nc(C)c(C)cc32)cc1 (stereo unspecified) | 0.699

Row | SMILES | composite z-score
25 | COC(=O)[C@@]1(Cc2ccccc2)[C@H]2c3cc(C(=O)N4CCCC4)n(Cc4ccccn4)c3C[C@H]2CN1C(=O)c1ccccc1 | 0.894
26 | CC(C)NC(=O)[C@@]1(C)c2ccccc2C(=O)N(Cc2cc(F)cc(C(F)(F)F)c2)[C@H]1c1ccc(CO)cc1 | -0.121
27 | CO[C@H]1COC(=O)[C@H](C)COC(=O)CC=C[C@@H](C)[C@H](OC)COC(=O)CC=C[C@@H]1C | -0.0709
28 | CC(=O)OC[C@H]1O[C@H](CCON=C(C)CCC(=O)OC[C@H]2O[C@H](C#Cc3ccccc3)C=C[C@@H]2Oc2ccc(C)cc2)C=C[C@@H]1OC(C)=O | -0.138
29 | CN(C)C(=O)[C@@]1(Cc2ccccc2)N=C(c2ccc(OCCCO)cc2)O[C@H]1c1ccccc1CN=[N+]=[N-] | 0.64
30 | C=CCC(OC(C)=O)[C@@H]1[C@@H](N(Cc2cc3ccccc3o2)C(=O)Cc2ccc(F)cc2)c2cc(OCCCO)ccc2N1C(=O)Cc1ccc(OC)cc1 (stereo partly specified) | 0.14
31 | COc1ccc(O[C@H]2C=C[C@@H](c3ccccc3)O[C@@H]2COC(=O)CCC(C)=NO[C@H](C)c2cn([C@@H]3COC[C@H]3O)nn2)cc1 | 0.0062
32 | O=C(NN=C1C[C@@H](O)[C@@H](O)[C@@H]2[C@@H]3C(=O)N(c4cccc(Oc5ccccc5)c4)C(=O)[C@@H]3CC[C@H]12)OCc1ccccc1 | 0.3
33 | C=CCOC(=O)[C@H]1[C@@H]2C(=O)O[C@@H](c3ccccc3)[C@@H](c3ccccc3)N2[C@@H](c2ccc(OCCOC(=O)[C@H]3C[C@H]4C(=O)N[C@@H](Cc5ccccc5)C(=O)N4[C@H]3c3ccc(O)cc3)cc2)[C@]12C(=O)Nc1ccccc12 | -0.0709
34 | COCCCNC(=O)[C@@]1(Sc2ccc(C)cc2)CC(=O)N(Cc2ccccc2)[C@@H]1c1ccc(CO)cc1I | -0.0362
35 | CCCCCN1CC=CC23O[C@@H]4C=CCOC(=O)[C@@H]4[C@H]2C(=O)N(C(CO)C(C)C)[C@@H]3C1=O (stereo partly specified) | -0.276
36 | CO[C@@H]1COC(=O)CC=C[C@@H](C)[C@@H]2C=C[C@@H](O)[C@@H](COC(=O)CC=C[C@H]1C)O2 | 0.0756
37 | CO[C@@H]1COC(=O)[C@H](C)NC(=O)[C@@H](C)COC(=O)CCC[C@H]1C | -0.138
38 | COC(=O)[C@@]1(Cc2ccc(OC)cc2)[C@H]2c3cc(C(=O)N4CCCC4)n(Cc4cc(F)c(F)c(F)c4)c3C[C@H]2CN1C(=O)c1ccccc1 | 2.22
39 | CC(C)=NOCc1cccc(-c2cc(-c3ccccc3)no2)c1 | 0.0952
40 | CC(C)=NOCc1ccc(-c2cc(-c3ccccc3)no2)cc1 | -0.214
41 | Cn1cccc1C(O)C1C=CC2C(=O)NC(=O)C2N1Nc1ccccn1 (stereo unspecified) | 0.0723
